Among the data in PubChem BioAssay (NCI) are growth values, retold here.

The panel holds about 83,000 compounds, 20% with a hit somewhere; the sample as a whole holds those more often.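 Results are percent growth after 48 hours of single-concentration exposure. 100 means growth as in untreated cells, lower positive values show inhibition; negative values down to -100 show cell death.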 Values without a mark were called inactive. Calls of active or inactive are those of the source. Rule for the calls: active = growth percent below 10; inactive = the rest.

This test has as its system MDA-MB-468 breast. Nature of the test: NCI-60 one-dose screen, 48 h (100 = growth as untreated, 0 = no growth, -100 = all killed). Particulars: 10 µM unless noted.
`COc1cc(-c2cc(-c3nc4ccccc4[nH]3)[nH]n2)cc(OC)c1OC`: the growth is 14.7%.

Regarding `COC(=O)C(c1ccccc1)C(CC(=O)c1ccccc1)c1ccccc1` (centres undefined), the growth is 87.5%. As to `CN1C(=O)N(C)C2Nn3c(s/c(=C\c4ccccc4)c3=O)=NC21` (centres undefined), the growth was 95.4%.

For the compound `O=C(Nc1ccccc1S)c1ccccc1`, the growth was 115%. To `Cn1cc(CC2CC(=O)N(c3ccccc3)C2=O)sc1=NC(=O)c1ccccc1` (centres undefined) belongs 99.8%; to `CS(=O)(=O)c1ccc(-c2nc3ccccn3c2-c2nc3ccc([N+](=O)[O-])cc3[nH]2)cc1`, 104%; to `CC[C@H](Nc1nc(N)nc(N)c1Cl)c1nc2cccc(NCc3ccc(C(=O)NO)cc3)c2c(=O)n1-c1ccccc1`, -34.3% (active).

Regarding `C[Si](C)(C)Cc1ccccc1`, the growth was 104%. To `O=C(O)c1cn(C2CC2)c2cc(N3CCN(C(=O)/C=C/c4ccc(Cl)cc4)CC3)c(F)cc2c1=O` belongs 75.5%; to `O=C(CN1CCN(c2cc3c(cc2F)c(=O)c(C(=O)O)cn3C2CC2)CC1)N/N=C/c1ccncc1`, 99.6%; to `O=C(CCl)Nc1ccc2c(c1)C(=O)c1ccccc1C2=O`, -19.1% (active). On to `CCN(CC)CCCN1C(=O)c2c(c(C)c3c(oc4ccc(O)cc43)c2C)C1=O`, for which the growth was 75.7%.

On to `COc1cc(C(=O)Nc2cc(O)c(CC=C(C)C)c(O)c2)cc2c1O[C@]1(C)CC[C@@H](O)C(C)(C)[C@H]1C2`, for which the growth is 36.3%. To `O=c1c2cc(F)ccc2sc2c(NCCN3CCCCC3)nc3ccccc3c12` belongs 6.41% (active).
